Test systems include NCI-H23 lung; NCI-H226 lung; NCI-H322M lung; HOP-62 NSCLC; NCI-H460 lung; HOP-92 NSCLC; NCI-H522 lung; A549/ATCC NSCLC; 786-0 renal; COLO 205 colon.
Holding throughout (assay): NCI-60 one-dose screen, 48 h (100 = growth as untreated, 0 = no growth, -100 = all killed)
Holding throughout (conditions): 10 µM unless noted

Molecules are shown by their SMILES. This is part of a sample that, as a whole, favours compounds with a hit. Of some 83,000 tested, about 20% had one in any assay.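 96-well plates, one dose, 48 hours. Percent growth reported; active if below 10.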 A number with no mark means an inactive call. Active and inactive are the calls of the source.

As for `NS(=O)(=O)c1ccc(CCN2C(=O)/C(=C\c3ccccc3)C=C2c2ccc(Cl)cc2)cc1`, the growth was 104% with NCI-H23 lung; 102% in the assay with NCI-H226 lung; 89.8% in the assay with NCI-H322M lung; 95.5% in the assay with HOP-62 NSCLC; 99.3% with NCI-H460 lung; 76.3% in the assay on HOP-92 NSCLC. Besides, the growth in the assay on NCI-H522 lung is 91.8%; in the assay on A549/ATCC NSCLC it was 99.1%; in the assay on 786-0 renal, 96.4%; in the assay on COLO 205 colon, 115%.

With `CC1(C(=O)O)CCC(N)(C(=O)O)C1(C)C` (stereo not given), the growth was 113% in the assay on NCI-H23 lung; 108% in the assay with NCI-H226 lung; 108% with NCI-H322M lung; 99.5% with HOP-62 NSCLC; 117% in the assay on NCI-H460 lung; 89.4% in the assay with HOP-92 NSCLC. In addition, the growth is 97.1% in the assay with NCI-H522 lung, 110% with A549/ATCC NSCLC, 109% with 786-0 renal and 104% in the assay with COLO 205 colon.

Consider `Cn1c(=O)c(C#N)c(-c2ccco2)n2c(S(=O)(=O)Cc3ccccc3)nnc12`, for which the growth in the assay with NCI-H23 lung is 94.3%; in the assay with NCI-H226 lung, 122%; in the assay with NCI-H322M lung it was 89.1%; in the assay with HOP-62 NSCLC, 104%; with NCI-H460 lung, 79.9%; in the assay on HOP-92 NSCLC, 92.8%. Besides, the growth with NCI-H522 lung is 81.2%; in the assay on A549/ATCC NSCLC it was 92.8%; in the assay on 786-0 renal it was 81.1%; in the assay on COLO 205 colon it was 111%.

On to `CC(C)C1=NOC(=O)C1=Cc1cn(-c2ccccc2)nc1-c1ccc(Br)cc1`, for which the growth is 85.8% in the assay on NCI-H23 lung; 93.7% in the assay on NCI-H226 lung; 90.5% in the assay on NCI-H322M lung; 91.3% with HOP-62 NSCLC; 83.5% with NCI-H460 lung; 83.1% in the assay on HOP-92 NSCLC. Also, the growth in the assay on NCI-H522 lung is 86%; in the assay with A549/ATCC NSCLC it was 98.2%; in the assay with 786-0 renal, 82.9%; in the assay with COLO 205 colon, 97.8%.

Regarding `COc1ccc(NC(=S)NNc2ccc(-c3ccc(OC)c(OC)c3)nn2)cc1`, the growth with NCI-H23 lung is 106%; in the assay on NCI-H226 lung, 107%; in the assay on NCI-H322M lung it was 96.7%; with HOP-62 NSCLC, 97.8%; in the assay with NCI-H460 lung, 99.7%; in the assay with HOP-92 NSCLC, 106%. Also, the growth with NCI-H522 lung was 97.9%; with A549/ATCC NSCLC, 110%; in the assay with 786-0 renal, 101%; in the assay on COLO 205 colon, 112%.

`CCN(CC)CCCOc1ccc2c(c1)O/C(=C\c1cccc(OC)c1)C2=O`: the growth was 83.9% in the assay with NCI-H23 lung; 87.8% with NCI-H226 lung; 89.8% with NCI-H322M lung; 104% in the assay with HOP-62 NSCLC; 87.2% with NCI-H460 lung; 84.3% in the assay with HOP-92 NSCLC. For the same compound, the growth in the assay on NCI-H522 lung was 98.8%; in the assay on A549/ATCC NSCLC it was 93.5%; in the assay with 786-0 renal, 93.8%; in the assay on COLO 205 colon, 94.7%.

For `CC1(C)CC[C@]23CC[C@]4(C)[C@H](CC[C@@H]5[C@@]6(C)C/C(=C/c7cccnc7)C(=O)C(C)(C)[C@@H]6CC[C@]54C)[C@H]2[C@H]1OC3=O`, the growth in the assay on NCI-H23 lung was 46.7% [100 µM]; with NCI-H226 lung, 24.6% [100 µM]; with NCI-H322M lung it was 65.2% [100 µM]; in the assay with HOP-62 NSCLC, 25.2% [100 µM]; with NCI-H460 lung, 23.2% [100 µM]; with HOP-92 NSCLC it was 24.8% [100 µM]. Besides, the growth in the assay on NCI-H522 lung was 30.5% [100 µM]; in the assay with A549/ATCC NSCLC, 44.8% [100 µM]; in the assay on 786-0 renal, 45.5% [100 µM]; in the assay on COLO 205 colon it was 23.1% [100 µM].

In the case of `O=C1C(Cl)=C(Nc2ccc3cn[nH]c3c2)C(=O)c2ccccc21`, the growth in the assay on NCI-H23 lung is -70.1% (active); in the assay with NCI-H226 lung it was -4.83% (active); with NCI-H322M lung it was -27.4% (active); in the assay on HOP-62 NSCLC it was -6.04% (active); in the assay with NCI-H460 lung it was 4.67% (active); in the assay on HOP-92 NSCLC it was -80.4% (active). Besides, the growth with NCI-H522 lung is -84.7% (active); in the assay on A549/ATCC NSCLC, 39.7%; with 786-0 renal, -99.4% (active); in the assay on COLO 205 colon, -85.5% (active).

On to `Nn1c(Nc2ccc(S(=O)(=O)Nc3ncccn3)cc2)nnc(/C=C/c2c(O)ccc3ccccc23)c1=O`, for which the growth is 88.9% with NCI-H23 lung; 78.8% with NCI-H226 lung; 90% in the assay on NCI-H322M lung; 81.8% in the assay on HOP-62 NSCLC; 88.4% in the assay on NCI-H460 lung; 83.3% in the assay with HOP-92 NSCLC. Also, the growth was 98.1% in the assay with NCI-H522 lung, 89.5% in the assay with A549/ATCC NSCLC, 111% with 786-0 renal and 103% with COLO 205 colon.

As for `O=C(Nc1ccc(Cl)c(C(F)(F)F)c1)Nc1ccc(-c2cccnc2)cc1N1CCC(CO)CC1`, the growth in the assay on NCI-H23 lung was 38.4%; in the assay on NCI-H226 lung it was 53.4%; with NCI-H322M lung, 54.8%; in the assay with HOP-62 NSCLC it was 47.5%; with NCI-H460 lung, 18.5%; in the assay on HOP-92 NSCLC, 34.5%. Further, the growth in the assay on NCI-H522 lung was 20.2%; in the assay with A549/ATCC NSCLC, 22.2%; with 786-0 renal, 15.6%; with COLO 205 colon, -26.6% (active).

Take `CC(=O)n1cc(C=O)c2ccccc21`: the growth is 94.4% in the assay with NCI-H23 lung; 91.1% in the assay with NCI-H226 lung; 105% in the assay with NCI-H322M lung; 103% in the assay with HOP-62 NSCLC; 112% in the assay with NCI-H460 lung; 94.8% with HOP-92 NSCLC. The growth is 91.3% in the assay on NCI-H522 lung, 89.4% in the assay with A549/ATCC NSCLC, 101% with 786-0 renal and 104% in the assay with COLO 205 colon.

Regarding `O=C1CC(c2ccc3c(c2)OCO3)Nc2ccccc21` (stereo not given), the growth is 40.2% with NCI-H23 lung; 65.3% in the assay on NCI-H226 lung; 51.3% in the assay with NCI-H322M lung; 24.2% in the assay on HOP-62 NSCLC; 10.5% in the assay with NCI-H460 lung; 20.5% with HOP-92 NSCLC. In addition, the growth in the assay on NCI-H522 lung was 19.8%; in the assay with A549/ATCC NSCLC, 21.8%; in the assay with 786-0 renal, 42.2%; in the assay on COLO 205 colon, -16.4% (active).

Take `CCOC(=O)c1c[nH]c2cc(OCC3CC3)c(OCC3CC3)cc2c1=O`: the growth in the assay on NCI-H23 lung was 110%; with NCI-H226 lung it was 106%; in the assay with NCI-H322M lung, 100%; with HOP-62 NSCLC it was 109%; in the assay on NCI-H460 lung, 103%; in the assay on HOP-92 NSCLC, 116%. Further, the growth in the assay with NCI-H522 lung is 95.5%; in the assay with A549/ATCC NSCLC, 109%; in the assay with 786-0 renal, 120%; in the assay on COLO 205 colon, 113%.

Turning to `N/C(=N\c1nc2ccccc2[nH]1)NC(=O)Cc1cccc2ccccc12`, the growth in the assay with NCI-H23 lung is 76.5%; in the assay with NCI-H226 lung, 88.7%; in the assay with NCI-H322M lung it was 85.3%; in the assay on HOP-62 NSCLC it was 108%; in the assay on NCI-H460 lung, 84.4%; with HOP-92 NSCLC it was 64.6%. The growth with NCI-H522 lung was 63.7%; in the assay with A549/ATCC NSCLC it was 69.7%; in the assay with 786-0 renal it was 70.4%; in the assay on COLO 205 colon, 90.6%.

For the compound `CCN(CC)c1ccc2cc(C(Nc3ccc(Cl)cc3)c3nnnn3C(C)(C)C)c(=O)oc2c1` (stereo not given), the growth is 95.6% in the assay on NCI-H23 lung; 82.9% in the assay with NCI-H226 lung; 93.8% in the assay on NCI-H322M lung; 99.5% in the assay with HOP-62 NSCLC; 84.1% in the assay on NCI-H460 lung; 76.9% in the assay with HOP-92 NSCLC. The growth in the assay with NCI-H522 lung is 79.5%; in the assay on A549/ATCC NSCLC, 77.9%; in the assay on 786-0 renal, 94%; with COLO 205 colon, 114%.

Consider `CCOC(=O)c1nn(C2CCCCO2)c2ccc(NC(=O)CN3CCOCC3)cc12` (stereo not given), for which the growth in the assay on NCI-H23 lung is 99.7%; with NCI-H226 lung, 106%; with NCI-H322M lung, 95.7%; with HOP-62 NSCLC it was 100%; in the assay on NCI-H460 lung, 101%; in the assay on HOP-92 NSCLC it was 108%. The growth in the assay on NCI-H522 lung was 106%; with A549/ATCC NSCLC, 106%; in the assay with 786-0 renal it was 98.3%; in the assay on COLO 205 colon it was 118%.

As to `CCN(CC)CCS(=O)(=O)CCNc1ccnc2cc(Cl)ccc12`, the growth in the assay on NCI-H23 lung was -18.4% (active); with NCI-H226 lung, 30.1%; in the assay with NCI-H322M lung, 56.8%; with HOP-62 NSCLC, 22.5%; in the assay on NCI-H460 lung, 2.87% (active); in the assay with HOP-92 NSCLC, 26.4%. For the same compound, the growth with NCI-H522 lung is -50.5% (active); in the assay with A549/ATCC NSCLC, 71.9%; with 786-0 renal, 10.2%; in the assay on COLO 205 colon, -44.5% (active).

As to `O=S(=O)(c1ccc(N/N=C\c2ccccc2Cl)cc1)c1ccc(N/N=C/c2ccccc2Cl)cc1`, the growth is 86.8% with NCI-H23 lung; 74.9% in the assay with NCI-H226 lung; 94.2% in the assay on NCI-H322M lung; 88% in the assay with HOP-62 NSCLC; 71.2% with NCI-H460 lung; 31.2% in the assay on HOP-92 NSCLC. The growth is 84.8% with NCI-H522 lung, 85.2% in the assay on A549/ATCC NSCLC, 98.4% in the assay with 786-0 renal and 97.1% in the assay on COLO 205 colon.

For `CC(C)(C)c1cc(C(=O)N2CCC(C(=O)NCCN)CC2)cc(C(C)(C)C)c1`, the growth was 104% with NCI-H23 lung; 81.3% in the assay with NCI-H226 lung; 93.6% in the assay with NCI-H322M lung; 97.5% with HOP-62 NSCLC; 100% in the assay on NCI-H460 lung; 85.1% in the assay with HOP-92 NSCLC. The growth is 66% in the assay on NCI-H522 lung, 81% in the assay on A549/ATCC NSCLC, 106% in the assay with 786-0 renal and 98.9% with COLO 205 colon.

For `COc1ccc(-c2nc3ccccn3c2/C=C/C(=O)c2cc(OC)c(OC)c(OC)c2)cc1OC`, the growth in the assay with NCI-H23 lung is 16.3%; in the assay on NCI-H226 lung, 23.3%; with NCI-H322M lung, 51.3%; in the assay with HOP-62 NSCLC it was 28.5%; in the assay with NCI-H460 lung it was 0.623% (active); with HOP-92 NSCLC, -22.5% (active). Further, the growth was -5.63% (active) in the assay with NCI-H522 lung, 20.7% in the assay with A549/ATCC NSCLC, 24.7% with 786-0 renal and 17.9% with COLO 205 colon.

As to `Cc1cnc(N)nc1OCCNC(=O)c1cccc(-c2ccc(S(=O)(=O)Nc3ccc4c(c3)N(C(=O)C3CC3)CCC4)cc2)c1`, the growth in the assay on NCI-H23 lung is 72.4%; with NCI-H226 lung it was 72%; in the assay with NCI-H322M lung, 87.5%; in the assay with HOP-62 NSCLC, 79.8%; in the assay with NCI-H460 lung, 75.4%; in the assay on HOP-92 NSCLC, 41%. The growth with NCI-H522 lung is 70.1%; in the assay with A549/ATCC NSCLC it was 79.7%; in the assay on 786-0 renal, 82.3%; in the assay with COLO 205 colon, 99.1%.
